For assay [1], the target named is Nuclear receptor coactivator 3 (Homo sapiens) (UniProt Q9Y6Q9). The experiment in a line: NCOA3 GAL4-fusion reporter inhibition – cell-based, luminescence, quadruplicate, confirmation (AID 588792;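 active = mean inhibition over 43.08%, the solvent-only control mean plus 3 SD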;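 also: 0% = DMSO treated cells and 100% = gossypol at 36 µM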). The note with it: HEK293 GAL4-SRC3 luciferase reporter, at 3.6 µM, active compounds read high.
Assay [2] concerns transactivating tegument protein VP16 (Human herpesvirus 1), Gal4-VP16 luciferase reporter. The experiment in a line: repression of VP16-driven luciferase reporter – cell-based, luminescence, high throughput, counter-screen for SRC3 inhibitor project (AID 588794; in the data active = inhibition above about 30%). To be noted: mammalian cells, at 3.6 µM, active compounds read high.
In assay [3] the target is Nuclear receptor coactivator 1 (Homo sapiens) (UniProt Q15788). The experiment in a line: NCOA1 GAL4-fusion reporter inhibition – cell-based, luminescence, quadruplicate, confirmation (AID 588820;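 active = mean inhibition above 46.68%, the untreated control wells mean plus 3 SD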;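 also: 0% = DMSO wells and 100% = gossypol 36 µM treated wells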). To be noted: HEK293 GAL4-SRC1 luciferase reporter, at 3.6 µM, active compounds read high.
The nature of assay [4]: repression of VP16-driven luciferase reporter – cell-based, luminescence, high throughput, counter-screen for SRC1 inhibitor project (AID 588824; in the data active = inhibition above about 25%). The note with it: cell-based VP16 transactivation luciferase luminescence; at 3.6 µM; active compounds read high. In general terms: A reporter such as luciferase makes a cellular process visible.
Assay [5] is described as follows: StAR promoter reporter inhibitors, counter-screen for LRH-1 inverse agonist project, cell-based, luminescence, high throughput (AID 651611). The note with it: StAR promoter luciferase reporter counterscreen, at 3.6 µM, active compounds read high.
The target of assay [6] is Nuclear receptor subfamily 5 group A member 2 (Homo sapiens) (UniProt O00482). The experiment in a line: NR5A2 activity suppression in reporter cells – cell-based, luminescence, confirmation (AID 651613; in the data active = inhibition above about 42%;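 also: HEK293T cells co-transfected with LRH-1 and StAR promoter luciferase reporter; 0% = vehicle wells and 100% = parental cells lacking receptor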). To be noted: cell-based LRH-1 luciferase reporter, inverse agonism; at 3.6 µM; active compounds read high.
Assay [7] concerns the target Steroidogenic factor 1 (Homo sapiens) (UniProt Q13285). In words: inverse agonism at SF1 nuclear receptor – cell-based, luminescence, high throughput, counter-screen for LRH-1 inverse agonist project (AID 651614; in the data active = inhibition above about 44%;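 also: cells cotransfected with StAR promoter reporter and SF1 expression vector; 0% = vehicle on cells with receptor and 100% = vehicle on cells lacking receptor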). To be noted: cell-based SF1 luciferase reporter, at 3.6 µM, active compounds read high.
Assay [8] can be described thus: compounds suppressing VP16-driven luciferase signal – cell-based, luminescence, high throughput, counter-screen for LRH-1 inverse agonist project (AID 651615; in the data active = inhibition above about 33%). To be noted: Gal4-VP16 luciferase reporter cells, at 3.6 µM, active compounds read high. On the technique in general: The purpose of a counterscreen is to sort out artefacts and off-target activity.

A number with no mark means an inactive call. Activity calls are given as the source filed them. Rule as the data show it, unless noted: active = inhibition above about 28%; inactive = the rest.

Chain of Steroidogenic factor 1 (Homo sapiens) (Q13285 whole entry, looked up, the tested form may be a part): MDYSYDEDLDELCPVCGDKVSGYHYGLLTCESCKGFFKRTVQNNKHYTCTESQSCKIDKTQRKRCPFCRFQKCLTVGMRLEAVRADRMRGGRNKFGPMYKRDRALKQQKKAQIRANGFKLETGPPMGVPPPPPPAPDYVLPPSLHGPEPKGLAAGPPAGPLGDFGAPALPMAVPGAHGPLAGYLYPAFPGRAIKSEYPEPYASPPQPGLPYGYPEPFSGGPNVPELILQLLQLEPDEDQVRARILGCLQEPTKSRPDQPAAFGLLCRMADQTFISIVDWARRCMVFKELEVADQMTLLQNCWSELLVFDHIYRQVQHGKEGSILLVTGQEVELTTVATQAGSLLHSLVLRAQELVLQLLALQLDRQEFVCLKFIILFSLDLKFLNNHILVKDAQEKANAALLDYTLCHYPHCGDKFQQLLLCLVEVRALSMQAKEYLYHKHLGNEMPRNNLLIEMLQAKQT
Chain of Nuclear receptor coactivator 3 (Homo sapiens) (Q9Y6Q9 whole entry, looked up, the tested form may be a part): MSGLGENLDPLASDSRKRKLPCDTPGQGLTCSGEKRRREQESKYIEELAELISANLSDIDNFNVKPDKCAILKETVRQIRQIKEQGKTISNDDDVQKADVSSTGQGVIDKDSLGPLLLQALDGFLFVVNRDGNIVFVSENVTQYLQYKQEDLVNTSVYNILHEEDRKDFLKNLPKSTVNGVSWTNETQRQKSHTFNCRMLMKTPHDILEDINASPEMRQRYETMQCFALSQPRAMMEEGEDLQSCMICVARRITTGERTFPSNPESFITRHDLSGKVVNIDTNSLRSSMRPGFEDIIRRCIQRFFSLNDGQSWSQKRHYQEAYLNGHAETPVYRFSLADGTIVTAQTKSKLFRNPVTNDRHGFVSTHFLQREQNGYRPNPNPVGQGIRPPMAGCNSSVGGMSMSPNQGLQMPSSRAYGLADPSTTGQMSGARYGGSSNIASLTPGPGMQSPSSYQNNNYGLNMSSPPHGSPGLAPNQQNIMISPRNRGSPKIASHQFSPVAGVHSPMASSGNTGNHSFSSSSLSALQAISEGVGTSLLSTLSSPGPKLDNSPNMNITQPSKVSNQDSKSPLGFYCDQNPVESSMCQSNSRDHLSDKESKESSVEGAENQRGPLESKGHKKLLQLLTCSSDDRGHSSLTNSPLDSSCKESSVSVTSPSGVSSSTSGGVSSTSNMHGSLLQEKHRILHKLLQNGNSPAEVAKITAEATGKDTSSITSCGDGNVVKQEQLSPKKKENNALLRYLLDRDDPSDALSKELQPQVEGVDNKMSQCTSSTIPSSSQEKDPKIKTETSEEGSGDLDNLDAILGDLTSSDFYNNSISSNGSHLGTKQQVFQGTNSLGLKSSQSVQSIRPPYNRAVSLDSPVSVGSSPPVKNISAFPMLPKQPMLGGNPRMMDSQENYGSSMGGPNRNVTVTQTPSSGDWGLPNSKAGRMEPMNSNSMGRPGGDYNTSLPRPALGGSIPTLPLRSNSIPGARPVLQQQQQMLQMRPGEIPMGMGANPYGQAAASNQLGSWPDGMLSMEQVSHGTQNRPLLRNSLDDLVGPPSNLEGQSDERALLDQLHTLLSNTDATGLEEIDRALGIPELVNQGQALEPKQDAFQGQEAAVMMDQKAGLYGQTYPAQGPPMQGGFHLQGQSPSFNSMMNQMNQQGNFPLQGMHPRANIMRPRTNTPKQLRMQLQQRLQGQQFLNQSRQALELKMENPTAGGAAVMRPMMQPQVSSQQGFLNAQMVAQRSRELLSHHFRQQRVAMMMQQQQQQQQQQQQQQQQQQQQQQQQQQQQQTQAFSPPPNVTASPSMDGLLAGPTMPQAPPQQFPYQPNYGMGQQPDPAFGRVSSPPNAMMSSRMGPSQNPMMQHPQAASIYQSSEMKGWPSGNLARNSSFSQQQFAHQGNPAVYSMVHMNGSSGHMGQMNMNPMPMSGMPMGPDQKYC
Chain of Nuclear receptor coactivator 1 (Homo sapiens) (Q15788 whole entry, looked up, the tested form may be a part): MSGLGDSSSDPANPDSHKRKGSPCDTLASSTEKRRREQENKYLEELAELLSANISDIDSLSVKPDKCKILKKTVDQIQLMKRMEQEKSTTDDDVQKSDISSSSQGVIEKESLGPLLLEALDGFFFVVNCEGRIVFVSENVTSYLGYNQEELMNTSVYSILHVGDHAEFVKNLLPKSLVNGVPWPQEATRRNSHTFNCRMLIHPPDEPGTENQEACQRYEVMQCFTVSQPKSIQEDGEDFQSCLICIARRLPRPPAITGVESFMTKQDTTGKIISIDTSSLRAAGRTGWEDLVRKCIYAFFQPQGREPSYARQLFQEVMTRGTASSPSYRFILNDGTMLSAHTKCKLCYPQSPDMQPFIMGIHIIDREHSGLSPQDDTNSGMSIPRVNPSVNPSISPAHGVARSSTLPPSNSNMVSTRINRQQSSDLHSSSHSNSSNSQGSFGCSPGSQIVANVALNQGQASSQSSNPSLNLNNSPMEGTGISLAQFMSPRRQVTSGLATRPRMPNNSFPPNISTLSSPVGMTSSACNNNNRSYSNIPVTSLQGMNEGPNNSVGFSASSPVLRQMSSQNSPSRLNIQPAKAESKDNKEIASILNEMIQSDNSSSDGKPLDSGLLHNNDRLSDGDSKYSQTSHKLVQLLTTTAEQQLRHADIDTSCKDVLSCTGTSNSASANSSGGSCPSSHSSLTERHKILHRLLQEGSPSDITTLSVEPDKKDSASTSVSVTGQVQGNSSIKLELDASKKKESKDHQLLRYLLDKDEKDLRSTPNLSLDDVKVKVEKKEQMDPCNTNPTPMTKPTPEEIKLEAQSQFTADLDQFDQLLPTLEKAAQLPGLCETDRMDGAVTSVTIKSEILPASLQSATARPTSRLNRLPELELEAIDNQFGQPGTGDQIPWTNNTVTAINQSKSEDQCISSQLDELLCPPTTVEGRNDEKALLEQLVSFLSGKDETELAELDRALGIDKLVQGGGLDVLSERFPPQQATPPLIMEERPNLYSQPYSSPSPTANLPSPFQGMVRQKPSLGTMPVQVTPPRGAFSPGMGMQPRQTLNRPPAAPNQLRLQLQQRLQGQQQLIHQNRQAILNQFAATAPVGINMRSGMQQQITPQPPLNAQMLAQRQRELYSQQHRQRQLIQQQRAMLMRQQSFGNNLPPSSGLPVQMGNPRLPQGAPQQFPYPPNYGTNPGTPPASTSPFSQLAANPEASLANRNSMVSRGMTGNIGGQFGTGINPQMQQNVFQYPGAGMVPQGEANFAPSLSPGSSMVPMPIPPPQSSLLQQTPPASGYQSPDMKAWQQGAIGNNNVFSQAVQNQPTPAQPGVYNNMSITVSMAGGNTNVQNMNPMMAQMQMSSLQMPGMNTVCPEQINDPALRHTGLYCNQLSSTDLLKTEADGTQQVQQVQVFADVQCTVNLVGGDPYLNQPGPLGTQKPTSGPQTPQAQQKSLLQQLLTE
Chain of Nuclear receptor subfamily 5 group A member 2 (Homo sapiens) (O00482 whole entry, looked up): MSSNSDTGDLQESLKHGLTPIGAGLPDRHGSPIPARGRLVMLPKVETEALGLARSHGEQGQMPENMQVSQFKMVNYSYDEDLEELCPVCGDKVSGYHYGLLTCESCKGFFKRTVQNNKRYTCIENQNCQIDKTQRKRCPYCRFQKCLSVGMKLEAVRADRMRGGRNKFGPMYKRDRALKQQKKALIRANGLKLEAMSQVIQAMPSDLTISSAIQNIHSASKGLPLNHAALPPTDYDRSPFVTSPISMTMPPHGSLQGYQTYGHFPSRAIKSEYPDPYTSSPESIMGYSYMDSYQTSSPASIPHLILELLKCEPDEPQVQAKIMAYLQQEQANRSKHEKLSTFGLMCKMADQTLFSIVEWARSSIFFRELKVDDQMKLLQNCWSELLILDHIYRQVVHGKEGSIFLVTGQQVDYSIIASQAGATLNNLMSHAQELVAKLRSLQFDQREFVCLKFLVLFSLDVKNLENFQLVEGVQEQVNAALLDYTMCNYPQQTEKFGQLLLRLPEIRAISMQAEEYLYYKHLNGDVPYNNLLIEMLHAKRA

For `CN(Cc1cnc2nc(N)nc(N)c2n1)c1ccc(C(=O)NC(CCC(=O)O)C(=O)O)c2ccccc12` (centres undefined), the inhibition was 63.8% (active) in assay [1]; 15% in assay [2]; 68% (active) in assay [3]; 13.2% in assay [4]; 77.9% (active) in assay [5]; 45.5% (active) in assay [6]. Besides, the inhibition in assay [7] was 47.6% (active); in assay [8], 12.9%.
Regarding `COc1ccc(N=C(NN)c2ccc3ccccc3n2)cc1`, the inhibition in assay [1] was -51.2%; in assay [2], -47.1%; in assay [3], -105%; in assay [4], -65%; in assay [5], -92.3%; in assay [6] it was -81.3%. The figures for the inhibition in assay [7] and in assay [8] were -83.5% and -96.2%, respectively.
Take `COc1ccc(-c2noc(CCCC(=O)O)n2)cc1`: the inhibition was 44.7% (active) in assay [1]; 36.1% (active) in assay [2]; 30.7% in assay [3]; 26% (active) in assay [4]; 39% (active) in assay [5]; 47.8% (active) in assay [6]. Moreover, the figures for the inhibition in assay [7] and in assay [8] were 40.1% and 30.7%, respectively.
On to `CCN(CC)CCn1c2ccccc2c2cnc(N)c(C#N)c21`, for which the inhibition in assay [1] was 5.22%; in assay [2] it was 35.2% (active); in assay [3] it was 30.1%; in assay [4] it was 50.6% (active); in assay [5] it was 35.7% (active); in assay [6], 65.8% (active). In addition, the inhibition in assay [7] is 57.4% (active); in assay [8] it was 74.8% (active).
Regarding `COc1cc(C=NO)nc(-c2ccccn2)c1`, the inhibition in assay [1] was 78.2% (active); in assay [2], 43.5% (active); in assay [3], 54% (active); in assay [4], 36.5% (active); in assay [5], 85.6% (active); in assay [6] it was 96% (active). Also, the inhibition was 76.9% (active) in assay [7] and 45.7% (active) in assay [8].
Consider `CC1(C)N=C(N)N=C(N)N1CCCCc1ccccc1`, for which the inhibition is 45.9% (active) in assay [1]; 24.4% in assay [2]; 56.8% (active) in assay [3]; 30.3% (active) in assay [4]; 61.4% (active) in assay [5]; 48.8% (active) in assay [6]. In addition, the inhibition in assay [7] was 38.2%; in assay [8], 35.7% (active).
In the case of `CCCCCCCC[n+]1cccc2c3ccccc3ccc21`, the inhibition in assay [1] was 78.5% (active); in assay [2], 81.6% (active); in assay [3], 59.1% (active); in assay [4], 83.7% (active); in assay [5] it was 77% (active); in assay [6] it was 107% (active). The inhibition in assay [7] was 92.8% (active); in assay [8], 93.8% (active).
As to `CN(C)c1cc[n+](CC(=O)c2ccc(-c3ccccc3)cc2)cc1`, the inhibition in assay [1] is 35.6%; in assay [2], 57.6% (active); in assay [3], 35%; in assay [4] it was 66.5% (active); in assay [5], 43.8% (active); in assay [6], 82.3% (active). In addition, the inhibition is 71.8% (active) in assay [7] and 67.9% (active) in assay [8].
Regarding `CCN1/C(=C/c2ccc3cccc(C)c3[n+]2CC)Sc2ccccc21`, the inhibition in assay [1] was 35.1%; in assay [2] it was 63.3% (active); in assay [3], 26%; in assay [4], 71.4% (active); in assay [5], 57% (active); in assay [6], 105% (active). The inhibition in assay [7] was 77% (active); in assay [8] it was 80.5% (active).
`CCc1ccc(-n2cc(-c3ccc(F)cc3)[n+]3c2SCCC3)cc1`: the inhibition in assay [1] was 17.1%; in assay [2] it was 32.1% (active); in assay [3] it was 19.1%; in assay [4] it was 35.4% (active); in assay [5] it was 18.4%; in assay [6] it was 67.7% (active). The inhibition in assay [7] is 60.9% (active); in assay [8], 48.4% (active).
Consider `CCc1ccc(/C=C/c2c[nH]c3ccccc23)[n+](CC)c1`, for which the inhibition in assay [1] is 29.8%; in assay [2], 43.6% (active); in assay [3] it was 24.4%; in assay [4], 58% (active); in assay [5], 39.4% (active); in assay [6], 87.6% (active). In addition, the values for the inhibition in assay [7] and in assay [8] were 74% (active) and 75.8% (active), respectively.
With `Cc1ccc2[nH]c3c(c2c1)CCCC3NC(=O)CCl` (centres undefined), the inhibition in assay [1] was 87.4% (active); in assay [2], 84.2% (active); in assay [3], 44.3%; in assay [4], 82.4% (active); in assay [5], 92% (active); in assay [6] it was 106% (active). Moreover, the inhibition in assay [7] was 96.3% (active); in assay [8], 92.3% (active).
Turning to `CC[n+]1ccc(/C=C/c2c[nH]c3ccccc23)cc1`, the inhibition is 8.39% in assay [1]; 22.7% in assay [2]; -16.8% in assay [3]; 25.5% (active) in assay [4]; 18% in assay [5]; 65% (active) in assay [6]. Also, the inhibition in assay [7] is 55.9% (active); in assay [8], 60.8% (active).
In the case of `CCOc1cc(/C=C2\CN(CC)C/C(=C\c3ccc(O)c(OCC)c3)C2=O)ccc1O`, the inhibition in assay [1] was 65.4% (active); in assay [2], 62.4% (active); in assay [3] it was 4.46%; in assay [4], 51.8% (active); in assay [5] it was 47.3% (active); in assay [6], 91.2% (active). Also, the inhibition in assay [7] was 87.2% (active); in assay [8], 82.6% (active).
Turning to `Clc1ccc(OCCN2CCN(c3ncnc4sccc34)CC2)cc1`, the inhibition in assay [1] was 14.2%; in assay [2], 40.4% (active); in assay [3], -17.4%; in assay [4] it was 42.2% (active); in assay [5], 34.8% (active); in assay [6], 58.5% (active). The inhibition is 50.2% (active) in assay [7] and 46.7% (active) in assay [8].
Take `c1ccc2cc3c(NCCN4CCOCC4)ccnc3cc2c1`: the inhibition in assay [1] was 22.8%; in assay [2] it was 44.7% (active); in assay [3], 38.6%; in assay [4], 45.4% (active); in assay [5], 35.6% (active); in assay [6] it was 83.1% (active). Further, the inhibition in assay [7] is 55.6% (active); in assay [8], 55.8% (active).
Turning to `O=C(/C=C/c1cccs1)NC(=S)NNC(=O)c1ccccc1O`, the inhibition in assay [1] was 76% (active); in assay [2] it was 77.6% (active); in assay [3] it was 57% (active); in assay [4], 78.7% (active); in assay [5] it was 76.8% (active); in assay [6], 106% (active). Further, the inhibition is 91.8% (active) in assay [7] and 86% (active) in assay [8].
For the molecule `NC(=S)NN=Cc1nccc2ccccc12`, the inhibition was 80% (active) in assay [1]; 26.7% in assay [2]; 58.1% (active) in assay [3]; 20.9% in assay [4]; 74.9% (active) in assay [5]; 89.8% (active) in assay [6]. Also, the figures for the inhibition in assay [7] and in assay [8] were 79% (active) and 20.6%, respectively.

As usually defined, the inhibition is the change of the read-out against control, counted positive when it falls.

Source of the values: PubChem BioAssay.
